# Experiments:
# Format in all cases: functional
# [1] = biological target: Solute carrier family 2, facilitated glucose transporter member 1 (Homo sapiens) (UniProt P11166); experiment: ST_JUDE_LEISH: Cytotoxicity at 2uM final concentration against transgenic Leishmania Mexicana promastigotes LmGLUT1 that are glucose transport deficient and complemented with the human glucose transporter GLUT1. Activity is measured by DNA content using SYBR green in vitro
# [2] = biological target: Hexose transporter 1 (Plasmodium falciparum) (UniProt O97467); experiment: ST_JUDE_LEISH: Cytotoxicity at 2uM final concentration against transgenic Leishmania Mexicana promastigotes LmPfHT that are glucose transport deficient and complemented with the Plasmodium falciparum hexose transporter. Activity is measured by DNA content using SYBR green in vitro
# [3] = biological target: Glucose transporter (Leishmania mexicana) (UniProt O61059); experiment: ST_JUDE_LEISH: Cytotoxicity at 2uM final concentration against transgenic Leishmania Mexicana promastigotes LmGT2 that are glucose transport deficient and complemented with the L. Mexicana glucose transporter 2. Activity is measured by DNA content using SYBR green in vitro
# Solute carrier family 2, facilitated glucose transporter member 1 (Homo sapiens), sequence (P11166 whole entry): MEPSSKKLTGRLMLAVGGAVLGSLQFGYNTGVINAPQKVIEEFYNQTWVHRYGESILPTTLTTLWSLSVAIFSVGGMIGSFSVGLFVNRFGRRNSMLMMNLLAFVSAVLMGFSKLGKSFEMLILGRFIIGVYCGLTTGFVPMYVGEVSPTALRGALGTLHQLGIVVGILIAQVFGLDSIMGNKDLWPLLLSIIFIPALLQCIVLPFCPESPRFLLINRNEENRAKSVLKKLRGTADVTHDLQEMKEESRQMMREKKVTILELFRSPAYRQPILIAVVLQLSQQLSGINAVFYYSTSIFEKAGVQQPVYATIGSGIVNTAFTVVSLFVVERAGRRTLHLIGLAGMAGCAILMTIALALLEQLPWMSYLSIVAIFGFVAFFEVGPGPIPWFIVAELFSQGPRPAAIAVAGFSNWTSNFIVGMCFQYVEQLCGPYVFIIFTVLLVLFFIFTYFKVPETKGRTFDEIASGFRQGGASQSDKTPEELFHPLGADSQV
Compound,inhibition [1] [%],inhibition [2] [%],inhibition [3] [%]
O=C(Nc1ccc(-c2ccc(CN3CCNCC3)cc2)cc1)c1cccc(Cl)c1,107,104,104
COc1ccc2nccc([C@@H](O)CN3CCC(NC(=O)C(=Cc4ccc(Cl)cc4Cl)c4ccc(-c5ccccc5)cc4)CC3)c2c1,6.27,4.58,4.7
CC(C)(C)C1=CC(=NNC(=O)c2ccncc2)C=C(C(C)(C)C)C1=O,11.8,14,-0.13
CCN(CC)CCN(Cc1ccc(-c2ccc(C(F)(F)F)cc2)cc1)C(=O)Cn1c(SCc2ccc(F)cc2)nc(=O)c2ccccc21,4.02,1.11,1.8
CC(C(=O)N1CCCC1)N1CCN(S(=O)(=O)c2ccc(C(C)(C)C)cc2)CC1 (centres undefined),-0.57,0.46,4.07
CCCC1N=C(N)N=C(N)N1c1ccccc1 (centres undefined),2.1,-1.28,0.53
COc1cc(NCCCNC(=O)c2cc3c(Cl)cc(Cl)cc3[nH]2)nc2ccccc12,2.04,6.51,0.77
Cc1[nH]c(C)c(-c2ccc(OCc3cc(F)cc(F)c3)nc2)c(=O)c1Br,3.26,5.62,0.58
CS(=O)(=O)c1ccc(-c2cnc(N)c(-c3ccc(O)cc3)c2)cc1,2.19,1.67,1.48
O=C(NCc1ccc(F)cc1)c1cc(Br)cc(N2CCN(c3ccncc3)CC2)c1,7.75,6.55,4.17
Oc1cc(Nc2ccnc3cc(-c4cccc(CN5CCOCC5)c4)ccc23)c(F)cc1Cl,4.47,4.48,3.67
Cc1cc(C(=O)NC2CCN(CC3(c4ccccc4)CCCCC3)CC2)on1,1.62,0.59,-0.45
COc1ccc(C(=O)COc2cccc(/C=C/C(=O)O)c2)cc1OC,0.26,0.15,-0.23
COc1ccc2ncc(F)c(CCN3CC4CCCC4(CNCc4ccc5c(n4)NC(=O)CS5)C3)c2n1 (centres undefined),1.18,1.32,0.3
COc1cc2c(c(OC)c1[N+](=O)[O-])C=CC1(O2)N(C)c2ccc([N+](=O)[O-])cc2C1(C)C (centres undefined),4.19,0.99,1.36
CC1CCC(NCc2ccc3c(CNC4CCC(C)CC4)c(O)ccc3c2O)CC1 (centres undefined),1.24,-0.12,-1.56
Cc1nc(-c2cccc3c(NC(=O)N4CCc5cc6nccc(N7CCN(C)CC7)c6cc54)cccc23)no1,1.15,-2.64,-0.68

Compound,inhibition [1] [%],inhibition [2] [%],inhibition [3] [%]
O=C1OC(c2ccccc2)(c2ccccn2)CN1C1CCN(Cc2cccn2-c2ccc(Cl)cc2)CC1 (centres undefined),2.2,1.43,-0.08
c1ccc(CNCc2cccc(-c3cccc(-c4nc5ccccc5[nH]4)c3)c2)cc1,4.44,5.52,3.48
CCN(CC)CCNc1nc(C=Cc2ccc(Cl)cc2)nc2cc3ccccc3cc12,-0.78,-0.58,-1.66
CC(C)(C)COC(=O)c1ccc(NC(=O)N[C@@H](Cc2ccc(O)cc2)C(=O)NC2CCN(Cc3ccc(O)cc3)C2)cc1 (some centres undefined),-2.22,-2.38,-0.79
O=C(N[C@H](Cc1ccc(Cl)cc1)C(=O)N1CCN(c2ccnc3cc(Cl)ccc23)CC1)[C@H]1Cc2ccccc2CN1,0.9,-0.43,-2.58
Oc1ccc2c(c1CNC1CCCCC1)CCCC2,5.27,3.89,4.96
CCOC(=O)c1ccc(NC(=O)Nc2ccc(Cn3ncc(N4CCCNCC4)c(Cl)c3=O)cc2)cc1,8.8,12.6,7.11
O=C(Nc1cccc(CN2CCCN(Cc3ccc4c(c3)OCO4)CC2)c1)c1ccc(Cl)c(Cl)c1,6.43,5.95,8.61
Oc1cccc(Nc2ccnc3cc(-c4cc5ccccc5o4)ccc23)c1,-0.71,-0.27,-2.34
CC(C)(C)CC(=O)Nc1ccc(Nc2cc(-c3ccncc3)cc3ncc(C(N)=O)cc23)cc1,-0.38,1.53,1.26
CSc1nccc(-c2ccc3ccnc(N)c3c2)n1,11.2,10.7,9.37
CN1CCCC(OC(=O)c2ccccc2)C1 (centres undefined),4.26,3.71,3.1
CCC(C)NS(=O)(=O)c1ccc2nc(Nc3ccc(C)cc3)n(C3CCCCC3)c2c1 (centres undefined),5.26,4.02,3.35
COc1ccc(NC(=O)c2ccc(-c3nc(-c4ccc(Cl)cc4)cs3)cc2)cc1N1CCN(C)CC1,0.97,0.94,0.9
O=C1OC2(CN1CC1CCN(Cc3ccc(O)c(Cl)c3)CC1)c1ccccc1-c1ccccc12,8.04,6.3,3.94
CN1CCC[C@H]1COc1ccc(CN2CC[C@H](NC(=O)c3ccc(Cl)c(Cl)c3)C2)c2ccccc12,9.64,8.86,6.54

# Reference: ChEMBL document CHEMBL3433997, “St. Jude Leishmania screening dataset” (2016)
